Screens from PubChem BioAssay.
Rows were chosen to be rich in hits. Some 10% of all compounds tested hit in one or more screens of this group.
BAZ2B block – BAZ2B (human) inhibition | Potency, µM (doses to about 114 µM), for inactives: at the highest dose activity change, negative = inhibition, actives largely listed as inhibitors | 360,000 compounds, 4.4% hits | Q9UIF8 | AlphaScreen BAZ2B-H3K14Ac peptide displacement; further: on the % scale 0 is the no-effect control and ±100 the full control effect; nearly all actives have a fitted effect of over 60% in size
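AlphaScreen displacement of biotin-H3(5-23)K14Ac peptide (50 nM final) from BAZ2B (50 nM final) in PBS pH 7.4, 0.01% Tween-20; complex preformed 30 min RT, then compounds (top 110 uM) 30 min RT, beads 20 min dark.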
L3MBTL1 block – inhibitors of human L3MBTL1 | Q9Y468 | AlphaScreen L3MBTL1–H3K9me1 peptide binding | Potency, µM (doses to about 57.1 µM), for inactives: at the top dose activity, negative = inhibition, usual class: inhibitors | 230,000 compounds, 0.66% hits; further: on the % scale 0 is the no-effect control and ±100 the full control effect; nearly all actives have a fitted effect of over 60% in size
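AlphaScreen proximity signal between nickel-chelate acceptor and streptavidin donor beads (final 10 ug/mL) reports binding of 50 nM L3MBTL1 to 75 nM biotin-H3 K9me1 peptide; complex incubated with compounds 30 min at room temperature; cefsulodin titration as control.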
JMJD2A Tudor inh – inhibitors of human JMJD2A Tudor domain | Potency, µM (top dose mostly 114 µM), for the others: at the top dose activity change, negative = inhibition, most hits filed as inhibitors | AID 504339 | 390,000 compounds, 4.4% hits | AlphaScreen JMJD2A-Tudor / H3K4me3 peptide binding | O75164; further: on the % scale 0 is the no-effect control and ±100 the full control effect; nearly all actives have a fitted effect of over 50% in size
GLS inhibitor – inhibitors of human glutaminase (GLS). Potency, µM (series often up to 45.5 µM), for inactives: at the highest dose activity change, negative = inhibition, hits mostly inhibitors. 410,000 compounds, 0.21% hits. GLS enzymatic activity, qHTS titration. AID 624170; further: on the % scale 0 is the no-effect control and ±100 the full control effect
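Two-point fluorescence kinetic (t0, 30 min RT) for hKGA; glutamate detected via glutamate oxidase–HRP–Amplex Red. Substrate: 1 mM L-glutamine solution; buffer 45 mM KH2PO4, pH 8.2.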
HP1b binding inh – HP1-beta chromodomain-methylated histone interaction inhibition | Potency, µM (titrated, usually from 114 µM), inactives show top-dose activity change, negative = inhibition, hits mostly inhibitors | AID 540317 | AlphaScreen HP1-beta / biotin-H3K9me3 peptide binding | P83916 | 390,000 compounds, 0.56% hits; further: nearly all actives have a fitted effect of over 70% in size
Target sequence (P83916 whole entry, looked up): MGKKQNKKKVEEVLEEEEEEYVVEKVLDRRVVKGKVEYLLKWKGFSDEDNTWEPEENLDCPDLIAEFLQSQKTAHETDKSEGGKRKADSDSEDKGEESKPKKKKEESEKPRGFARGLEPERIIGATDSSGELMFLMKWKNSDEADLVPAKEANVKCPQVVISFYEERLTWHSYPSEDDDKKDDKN
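AlphaScreen: HP1-beta (50 nM) preformed 30 min with biotin-H3(1-18)K9me3 peptide (50 nM) in PBS pH 7.4, 0.01% Tween-20. Compound added for 30 min at RT, then streptavidin donor/nickel chelate acceptor beads (10 ug/mL) for 30 min.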
G9a inh – inhibitors of human histone lysine methyltransferase G9a; Q96KQ7; G9a H3K9 monomethylation, AlphaScreen, 2 h; Potency, µM (highest dose often 102 µM), for the others: top-dose activity, negative = inhibition, usual class: inhibitors; 350,000 compounds, 8.8% hits; further: on the % scale 0 is the no-effect control and ±100 the full control effect; nearly all actives have a fitted effect of over 75% in size
Target sequence (Q96KQ7 913-1193 limits assumed): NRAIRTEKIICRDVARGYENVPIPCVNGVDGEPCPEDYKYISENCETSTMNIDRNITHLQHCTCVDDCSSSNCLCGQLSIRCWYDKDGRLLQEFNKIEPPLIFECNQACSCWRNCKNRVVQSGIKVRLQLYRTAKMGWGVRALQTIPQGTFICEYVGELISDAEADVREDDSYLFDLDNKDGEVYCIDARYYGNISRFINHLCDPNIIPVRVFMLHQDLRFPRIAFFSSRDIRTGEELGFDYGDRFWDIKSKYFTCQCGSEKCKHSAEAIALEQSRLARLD
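G9a (20 nM) was preincubated 15 min with compound, then reacted 2 h at room temperature with 500 nM biotin-H3K9 peptide and 20 µM SAM. Monomethyl-H3K9 detected by AlphaScreen using anti-H3K9me1 antibody.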
The depositor's hits bear a star; u = inconclusive; x = not tested or not shown; [ ] = another dose, or the depositor's remark. The call rests on the fitted dose curve; in most records, active means well fitted curve in the direction sought with a large enough effect; inconclusive means small, poorly fitted or top-dose-only effect, or another doubt; inactive means no such curve, though single readings can be large; an effect the other way counts as inactive or inconclusive. Potency means the concentration at half of the fitted maximal effect.

SMILES	BAZ2B block	L3MBTL1 block	JMJD2A Tudor inh	GLS inhibitor	HP1b binding inh	G9a inh
CN(CP(=O)(O)CN(C)S(C)(=O)=O)S(C)(=O)=O	89µM*	-4%	50µM*	-1%	9%	-45%[12.7 µM]
CCCCCCCC#Cc1ccccc1/C=N/S(=O)c1ccc(C)cc1 (stereo not given)	25%	8%	8.9µM*	u	171%	0.79µM*
COc1ccc(CN2CCN(C(=O)CC(C)C)CC2)cc1Br	u	5%	79µM*	1%	27%	10µM*
O=C(CC1C(=O)NCCN1Cc1ccccc1C(F)(F)F)NC1CCCC1 (stereo not given)	-19%	x	-9%	-19%	39%	45µM*
CCN(CC)c1ccc(S(=O)(=O)N2CCOCC2)cc1NC(=O)CSc1ccccc1	5%	-9%	-10%	6%	7%	-30%
Cc1cccnc1NC(=O)CCc1nnc2ccc(NCc3ccco3)nn12	u	x	-25%	-18%	38%	-16%
CC(=O)c1ccccc1S(=O)(=O)N1CCN(c2nc(-c3cccs3)nc3ccccc23)CC1	x	x	-28%	x	16%	x
S=C(c1ccc(-c2ccccc2)cc1)N1CCOCC1	-1%	-3%	-25%	-7%	-11%	40µM*
C=CCN1CCN(Cc2cnc(Cl)s2)CC1	-4%	0%	-6%	-8%	19%	7%[12.7 µM]
COc1cccc(C(=O)N2CCN(C3CCN(Cc4ccccc4)CC3)CC2)c1OC	18µM*	x	0.79µM*	7%	22µM*	u
CC(C)c1nn2c(=O)cc(COC(=O)c3cccc(NC(=O)c4cccs4)c3)nc2s1	-28%	x	-13%	2%	31%	23%[59 µM]
COC(=O)C1=COC(OC2OC(CO)C(O)C(O)C2O)C2C1C=CC2(O)CO (stereo not given)	28µM*	x	35µM*	u	20µM*	1%[12.7 µM]
CC(Nc1ncnc2c1cnn2-c1cccc(Cl)c1)c1ccccc1 (stereo not given)	22%	x	6%	0%	84%	27%[59 µM]
CN(C)CCN(C(=O)c1ccc2c(c1)OCCO2)c1nc2ccc(Cl)cc2s1	x	x	u	2%	-15%	u
Cc1ccccc1-n1c(-c2ccc(Cl)cc2)cnc1SCC(=O)NC1CCS(=O)(=O)C1 (stereo not given)	50µM*	-3%	u	-17%	-29%	8.9µM*
CS(=O)(=O)c1ncc(Cl)c(C(=O)Nc2ccc(OC(F)F)cc2)n1	5%	-5%	-10%	18%	35%	28µM*
CCCCNCCOCCOc1ccc(Cl)cc1Br	79µM*	6%	4.5µM*	4%	-14%	7.9µM*
Cc1ccc(C)c(NC(=S)c2ccccn2)c1	20µM*	u	79µM*	11%	6.3µM*	u
Cc1cc(C(=O)CN2C(=O)NC(Cc3c[nH]c4ccccc34)C2=O)c(C)n1C (stereo not given)	50µM*	u	u	28%	0%	50µM*
COc1cc(NC(=O)c2ccc(Cl)cc2)c(OC)cc1NC(=O)CN1CCCCC1	40µM*	0%	-33%[11.4 µM]	0%	u	50µM*
COc1ccc(/C=N/Nc2nncc3ccccc23)cc1	25µM*	-6%	28µM*	0%	27%	u
Cc1ccc(C(=O)OCc2nc3ccsc3c(=O)[nH]2)o1	23%	-4%	-6%	2%	21%	21%[2.33 µM]
CCN(C(=O)CSc1nc(-c2ccccc2)cn1N)c1c(N)n(Cc2ccccc2)c(=O)[nH]c1=O	-4%	-5%	-11%	17%	19%	u
Cc1noc(C)c1S(=O)(=O)NCCc1csc2nc(-c3ccc(F)cc3)nn12	-2%	x	u	-7%	8%	10%[59 µM]
CC(=NNC(=S)N1CC2CCC(CC2)C1)c1ccccn1	x	x	x	-2%	x	x
SMILES	BAZ2B block	L3MBTL1 block	JMJD2A Tudor inh	GLS inhibitor	HP1b binding inh	G9a inh
Cc1ccc2c(C)c(C(=O)N(Cc3ccc(N(C)C)cc3)Cc3ccco3)oc2c1C	10µM*	x	18µM*	-6%	-25%	11µM*
COc1ccc(CCC(C)NCc2ccccc2OC)cc1 (stereo not given)	-16%	x	-23%	-1%	48%	3%
CCc1ccc(CNC(=O)c2cnc3sc(N(CC)CC)nn3c2=O)cc1	-3%	x	-11%	-9%	-1%	20%[59 µM]
Cc1ccc(C(=O)NNc2c3ccccc3nc3ccccc23)cc1	u	-20%	-34%	-8%	-13%	18µM*
C=CCN(C(C(=O)OC)C(C)C)S(=O)(=O)C=C (stereo not given)	x	x	4%	x	30%	x
CCN(Cc1ccccc1)C(=O)CC(=O)N(CC)Cc1ccccc1	-19%	x	-6%	-3%	7%	-5%
O=C(O)c1cccc(N/N=C/c2cn(-c3ccccc3)nc2-c2cccs2)c1	u	-27%	u	u	-2%	35µM*
C/C(=N/NC(=O)c1ccncc1)c1cc2ccc(O)cc2oc1=O	79µM*	-4%	-32%	15%	24%	-4%[59 µM]
Cc1[nH]c2ccccc2c1/C=N/Nc1nc(Nc2ccc(F)cc2)nc(N2CCOCC2)n1	50µM*	u	10%[11.4 µM]	-3%	-18%	u
Cc1ccc(C(=O)N2NC(c3ccc(F)cc3)C3C(=O)N(c4ccc(C)cc4)C(=O)C32)cc1 (stereo not given)	-4%	-5%	-8%	2%	83%	-9%
CCOC(=O)C1CCN(Cc2cc(C(C)C)c(O)c(C(C)C)c2)CC1	-22%	2%	-13%	u	20%	-37%
CCCc1nn(C)c2c(=O)[nH]c(-c3ccccc3OCC)nc12	-23%	8%	-4%	1%	33%	u
COc1ccccc1-c1nc(S(=O)(=O)c2ccc(Cl)cc2)c(N(C)C)o1	u	x	u	2%	u	2.8µM*
Cc1ccc2[nH]cc(C(=O)CN3CCN(C)CC3)c2c1	6%	9%	-9%	5%	2%	x
Cc1cc(OCc2n[nH]c(=S)n2-c2ccccc2)ccc1Cl	-7%	0%	u	13%	8%	x
CCNC(=O)c1c(NC(=O)Cc2coc3cc(C)ccc23)sc2c1CCCC2	-3%	x	-3%	15%	34%	-7%[59 µM]
O=[N+]([O-])c1cc2c(cc1/C=N/n1c(-c3ccccc3)n[nH]c1=S)OCO2	u	-26%	4µM*	u	u	1.4µM*
CCc1ccc(NC(=O)CSc2ncc(S(=O)(=O)c3cc(C)ccc3C)c(=O)[nH]2)cc1	0%	x	-23%	2%	4%	-21%[59 µM]
COc1ccccc1NC(=O)c1oc2ccccc2c1NC(=O)c1cccc(OC)c1OC	-1%	x	2%	2%	88%	26%[59 µM]
COc1ccccc1CN(Cc1cc2cc3c(cc2[nH]c1=O)OCCO3)Cc1nnnn1Cc1ccco1	u	-7%	35µM*	u	-25%	u
Cc1cc(N2CCN(C)CC2)nc2ccc(NC(=S)NCCC(C)C)cc12	u	x	u	26%	-4%	50µM*
COC(=O)c1sc(N2C(=O)C(O)=C(C(=O)c3ccc(C)o3)C2c2ccc(OC)c(OC)c2)nc1C (stereo not given)	-21%	x	u	-8%	17%	32µM*
